Experimental data: the supplement of paper PMC12350171
Counter-ions that a name gives are not always drawn.

Experiments:
Conditions in all cases: 20 µM
[1] = test system: Salmonella enterica typhimurium; assay: growth AUC normalised to DMSO control (fraction of control); higher = less growth inhibition, active = hit call of the paper
Outline: (§1)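 Pathogens were passaged twice under anaerobic conditions, then inoculated into pre-reduced mGAM plates at a starting OD578 of 0.01, with compound at 20 μM and 1% DMSO, and sealed with breathable membranes. For Haemophilus parainfluenzae, the medium was supplemented with hemin and NAD. OD578 was read every hour for 24 h in three biological replicates. Growth-curve AUC was calculated by the trapezoidal rule up to the exponential-to-stationary transition and normalised to DMSO controls on the same plate.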

[2] = test system: Shigella flexneri; assay: as above
Outline: as §1

[3] = test system: Vibrio cholerae; assay: as above
Outline: as §1

[4] = test system: Yersinia pseudotuberculosis; assay: as above
Outline: as §1

[5] = test system: P. vulgatus RND KO; assay: growth AUC normalised to DMSO control (median) (fraction of control); higher = less growth inhibition, active = hit call of the paper
Outline: (§2)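 Anaerobic growth was tracked hourly at OD578 for 24 h in 96-well plates of mGAM seeded at OD578 0.01 with each approved-drug library compound at 20 μM and 1% DMSO. Strains had first been passaged twice overnight without oxygen. Three biological replicates were run. The reported median is the area under the curve, calculated by the trapezoidal rule on curves truncated at entry into stationary phase and normalised to vehicle wells on the same plate.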

[6] = test system: P. vulgatus WT; assay: as above
Outline: as §2

[7] = test system: S. enterica typhimurium WT; assay: as above
Outline: as §2

[8] = test system: S. enterica typhimurium tolC KO; assay: as above
Outline: as §2

Measured: growth AUC normalised to DMSO control
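For growth AUC normalised to DMSO control (median) in this document: active when median AUC fell below 0.1.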

COc1cc2nc(N3CCN(C(=O)c4ccco4)CC3)nc(N)c2cc1OC [Prazosin hydrochloride]
inactive: [1] 0.993 | [2] 0.984 | [3] 1 | [4] 1.01 | [5] 1 | [6] 1 | [7] 0.993 | [8] 0.97

CNCCC(Oc1ccccc1OC)c1ccccc1 (stereo not given) [Nisoxetine hydrochloride]
inactive: [1] 0.949 | [2] 1.02 | [3] 1 | [4] 0.993 | [5] 1.01 | [6] 1 | [7] 0.957 | [8] 0.91

CC(C)(S)C(N)C(=O)O (racemic) [D,L-Penicillamine]
inactive: [1] 0.993 | [2] 0.991 | [3] 0.996 | [4] 0.992 | [5] 1.01 | [6] 1.01 | [7] 1.01 | [8] 1

CC[N+](C)(CC)CCOC(=O)C1c2ccccc2Oc2ccccc21 [Methantheline bromide]
inactive: [1] 1 | [2] 1.01 | [3] 0.973 | [4] 1 | [5] 0.972 | [6] 0.981 | [7] 1 | [8] 0.995

NC[C@@H]1O[C@@H](O[C@H]2[C@H](O)[C@@H](O[C@H]3O[C@H](CO)[C@@H](O)[C@H](N)[C@H]3O)[C@H](N)C[C@@H]2N)[C@@H](O)[C@H](O)[C@H]1O [Kanamycin A sulfate]
inactive: [1] 1.01 | [2] 1.03 | [3] 1.05 | [4] 1 | [5] 1.01 | [6] 0.992 | [7] 1.01 | [8] 1.01

COc1ccc(-c2cc(=O)c3c(O)cc(O[C@@H]4O[C@H](CO[C@@H]5O[C@@H](C)[C@H](O)[C@@H](O)[C@H]5O)[C@@H](O)[C@H](O)[C@H]4O)cc3o2)cc1O [Diosmin]
inactive: [1] 0.988 | [2] 0.96 | [3] 0.971 | [4] 0.975 | [5] 0.997 | [6] 0.991 | [7] 1 | [8] 0.996

NC[C@@H]1O[C@H](O[C@H]2[C@@H](O)[C@H](O[C@@H]3[C@@H](O)[C@H](N)C[C@H](N)[C@H]3O[C@H]3O[C@H](CO)[C@@H](O)[C@H](O)[C@H]3N)O[C@@H]2CO)[C@H](N)[C@@H](O)[C@@H]1O [Paromomycin sulfate]
inactive: [1] 1.01 | [2] 0.993 | [3] 1.01 | [4] 0.997 | [5] 1 | [6] 0.991 | [7] 1 | [8] 1

Nc1nc(N)nc(-c2cc(Cl)ccc2Cl)n1 [Irsogladine maleate]
inactive: [1] 0.998 | [2] 1 | [3] 0.999 | [4] 0.995 | [5] 0.959 | [6] 0.977 | [7] 0.999 | [8] 1

Nc1nc(O)c2ncn(CCC(CO)CO)c2n1 [Penciclovir]
inactive: [1] 1.01 | [2] 1.01 | [3] 1.06 | [4] 1.02 | [5] 1.02 | [6] 1.03 | [7] 1 | [8] 0.997

O=c1n(CCCN2CCN(c3cccc(Cl)c3)CC2)nc2ccccn12 [Trazodone hydrochloride]
inactive: [1] 0.992 | [2] 0.991 | [3] 0.957 | [4] 0.984 | [5] 0.993 | [6] 1.01 | [7] 1 | [8] 0.964

Cc1cc(C(=O)NNCc2ccccc2)no1 [Isocarboxazid]
inactive: [1] 0.994 | [2] 1.02 | [3] 1.03 | [4] 0.996 | [5] 1.05 | [6] 1.05 | [7] 0.998 | [8] 0.993

CN(c1nccc(=O)[nH]1)C1CCN(c2nc3ccccc3n2Cc2ccc(F)cc2)CC1 [Mizolastine]
inactive: [1] 1.02 | [2] 1.04 | [3] 1.02 | [4] 1.01 | [5] 0.929 | [6] 0.921 | [7] 1.01 | [8] 0.906

CN1CCN(C(c2ccccc2)c2ccc(Cl)cc2)CC1 (stereo not given) [Chlorcyclizine hydrochloride]
inactive: [1] 1 | [2] 0.993 | [3] 0.927 | [4] 0.984 | [5] 0.987 | [6] 0.963 | [7] 0.992 | [8] 0.958

CC1(C)O[C@@H]2C[C@H]3[C@@H]4C[C@H](F)C5=CC(=O)C=C[C@]5(C)[C@H]4[C@@H](O)C[C@]3(C)[C@]2(C(=O)CO)O1 [Flunisolide]
inactive: [1] 1.01 | [2] 1.05 | [3] 1.06 | [4] 0.984 | [5] 1.03 | [6] 1.05 | [7] 1 | [8] 1.01

O=C(O)c1ccccc1OP(=O)(O)O [Fosfosal]
inactive: [1] 0.983 | [2] 0.984 | [3] 0.994 | [4] 0.988 | [5] 1 | [6] 1.02 | [7] 1 | [8] 1.01

CNCCc1ccccn1 [Betahistine mesylate]
inactive: [1] 0.997 | [2] 0.976 | [3] 0.985 | [4] 1.01 | [5] 1 | [6] 1 | [7] 1.02 | [8] 1.01

CC(c1cc2ccccc2s1)N(O)C(N)=O (stereo not given) [Zileuton]
inactive: [1] 0.987 | [2] 0.986 | [3] 1 | [4] 0.931 | [5] 1.01 | [6] 0.985 | [7] 1 | [8] 0.993

CSc1ccc2c(c1)N(CCC1CCCCN1C)c1ccccc1S2 (stereo not given) [Thioridazine hydrochloride]
inactive: [1] 0.978 | [2] 1 | [3] 0.957 | [4] 0.975 | [5] 0.88 | [6] 0.796 | [7] 0.99 | [8] 0.957

Cc1nnc(NS(=O)(=O)c2ccc(N)cc2)s1 [Sulfamethizole]
inactive: [1] 0.985 | [2] 0.98 | [3] 0.978 | [4] 1.01 | [5] 1 | [6] 1 | [7] 0.978 | [8] 0.984

Clc1ccccc1C(c1ccccc1)(c1ccccc1)n1ccnc1 [Clotrimazole]
inactive: [1] 0.992 | [2] 1.02 | [3] 0.932 | [4] 0.985 | [5] 0.952 | [6] 0.954 | [7] 0.995 | [8] 0.829

O=C1OCCN1/N=C/c1ccc([N+](=O)[O-])o1 [Furazolidone]
active: [1] 0.391 | [2] 0.0191 | [3] 0.0449 | [4] 0.842 | [5] 0.0122 | [6] 0.00859
inactive: [7] 0.459 | [8] 0.609

CC/C(=C(\c1ccccc1)c1ccc(OCCN(C)C)cc1)c1ccccc1 [Tamoxifen citrate]
inactive: [1] 1.01 | [2] 1.01 | [3] 1 | [4] 0.981 | [5] 0.968 | [6] 0.978 | [7] 1 | [8] 1.01

CC(C)[N+](C)(CCOC(=O)C1c2ccccc2Oc2ccccc21)C(C)C [Propantheline bromide]
inactive: [1] 0.974 | [2] 0.983 | [3] 0.967 | [4] 1 | [5] 0.966 | [6] 0.958 | [7] 1 | [8] 0.981

CC(=O)CCCCn1c(=O)c2c(ncn2C)n(C)c1=O [Pentoxifylline]
inactive: [1] 1 | [2] 0.979 | [3] 0.967 | [4] 0.989 | [5] 0.983 | [6] 0.99 | [7] 1 | [8] 0.987

CC(N)C12CC3CC(CC(C3)C1)C2 (stereo not given) [Rimantadine hydrochloride]
inactive: [1] 0.99 | [2] 0.987 | [3] 0.985 | [4] 0.869 | [5] 0.978 | [6] 0.983 | [7] 0.996 | [8] 0.989

O=C1c2ccccc2S(=O)(=O)N1CCCCN1CCN(c2ncccn2)CC1 [Ipsapirone]
inactive: [1] 0.991 | [2] 0.99 | [3] 0.957 | [4] 0.998 | [5] 1 | [6] 1.01 | [7] 0.989 | [8] 1.01

CC(=O)Nc1ccc(OCC(O)CNC(C)C)cc1 (stereo not given) [Practolol]
inactive: [1] 1 | [2] 1.03 | [3] 1.02 | [4] 1.01 | [5] 1.02 | [6] 1.06 | [7] 1.02 | [8] 1.02

COc1c(O[C@@H]2O[C@H](CO)[C@@H](O)[C@H](O)[C@H]2O)cc2c(c1OC)-c1ccc(SC)c(=O)cc1[C@@H](NC(C)=O)CC2 [Thiocolchicoside]
inactive: [1] 0.993 | [2] 0.98 | [3] 1 | [4] 0.988 | [5] 1.01 | [6] 0.999 | [7] 1 | [8] 1

CCC[C@@H]1C[C@@H](C(=O)N[C@@H]([C@H]2O[C@H](SC)[C@H](O)[C@@H](O)[C@H]2O)[C@@H](C)O)N(C)C1 [Lincomycin hydrochloride]
inactive: [2] 0.956 | [3] 0.956 | [4] 0.994 | [7] 0.956 | [8] 0.866
active: [1] 0.904 | [5] 0.0196 | [6] 0.0159

Cc1ccc(Cl)c(Nc2ccccc2C(=O)O)c1Cl [Meclofenamic acid sodium salt monohydrate]
inactive: [1] 1 | [2] 0.954 | [3] 0.891 | [4] 0.981 | [5] 0.859 | [6] 0.903 | [7] 1.01 | [8] 1.01
